Test results published in PubChem BioAssay.

Test: probe aNOTCH3 binding on compound microarray – biochemical, small-molecule microarray, 635/667 nm fluorescence, primary screen (AID 1120);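 further: probe is a biotin-tagged antibody raised against NOTCH3 rather than NOTCH3 protein; score merges spot fluorescence near 667 nm with spot signal to noise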
Conditions: higher = more signal

Compound	composite z-score
COC(=O)[C@@]1(Cc2ccc(F)cc2)[C@H]2c3cc(C(=O)N4CCCC4)n(CCc4ccc(OC)c(Br)c4)c3C[C@H]2CN1C(=O)c1ccccc1	0.591
Cc1c(NC(=O)/C(C#N)=C/C=C/c2ccccc2)c(=O)n(-c2ccccc2)n1C	0.0859
C=C(C(=O)CC[C@@H](OC(=O)c1cccnc1)c1ccc(OCCO)cc1)C(C)C	0.123
O=c1cccc(-c2cccc3ccccc23)o1	-0.0377
Cc1ccc(S(=O)(=O)N2CC(C(=O)O)=CCC2c2ccccc2)cc1 (stereo not given)	-0.287
O=S(=O)(NCCCO)c1ccc(Br)cc1	-0.0414
C=CCOC(=O)[C@@H]1[C@H]2C(=O)O[C@H](c3ccccc3)[C@H](c3ccccc3)N2[C@H](c2ccc(OCCOC(=O)[C@H]3C[C@H]4C(=O)N[C@@H](Cc5ccccc5)C(=O)N4[C@H]3c3ccc(O)cc3)cc2)[C@@]12C(=O)Nc1ccc(I)cc12	0.0092
C=CCNC(=O)[C@H]1[C@@H]2C(=O)O[C@@H](c3ccccc3)[C@@H](c3ccccc3)N2[C@@H](c2ccc(O)cc2)[C@]12C(=O)Nc1ccc(C#Cc3ccc(OC)cc3)cc12	-0.0903
C[N+](C)(C)CCCC[C@@H]1NC(=O)[C@H]2C[C@@H](C(=O)O)[C@@H](c3cccc(OCCO)c3)N2C1=O	1.14
Cn1c2c(c3ccccc31)C(=O)C1NC2C=CC1(C)C(=O)OCc1ccccc1 (stereo not given)	-0.242
CCCCC(=C=CC[C@H](O)c1ccccc1OCCO)C[C@H](O)c1cc(Cl)cc(Cl)c1O	-0.0448
COc1c(C)cc(-c2cc3c(c(-c4ccccc4)n2)[Si](C(C)C)(C(C)C)O[C@H]3c2ccccc2)cc1C	-0.0343
C=CCN1Cc2ccccc2C[C@]2(N=C(c3ccc(OCCCO)cc3)O[C@@H]2c2ccccc2)C1=O	0.0276
O=C(N1CCCCC1)[C@]1(CCS(=O)(=O)c2ccccc2)N=C(c2ccc(OCCCO)cc2)O[C@@H]1c1ccccc1	0.381
COc1ccc([Si](C)(C)[C@@H]2[C@@H](CCO)O[C@]3(C(=O)N(Cc4ccccc4)c4ccc(N(C=O)c5ccccc5)cc43)[C@H]2C)cc1	-0.159
Cc1ccc(S[C@]2(C(=O)NCCCN(C)C)CC(=O)N(C(C)C)[C@@H]2c2ccc(CO)cc2I)cc1	-0.004
C=C(COC)C(=O)CC[C@H](OC(=O)c1cccnc1)c1ccccc1OCCO	0.217
CC(c1ccccc1)C(O)C1C=CC2C(=O)N(Cc3ccccc3)C(=O)C2N1n1cnnc1 (stereo not given)	0.178
CN1C(=O)C2C=CC(C(O)C(C)(C)C)N(Nc3ccccc3)C2C1=O (stereo not given)	-0.217
CS(=O)(=O)CCOC(=O)C1=CC(c2ccc(CO)cc2)=CC(c2cccs2)N(Cc2cccc(OC(F)(F)F)c2)C=C1C(=O)OCCS(C)(=O)=O (stereo not given)	0.152
Cc1ccc([C@H]2C(C(=O)O)=C[C@@H](C(C)C)N2S(=O)(=O)c2ccc(C)cc2)cc1	0.0596
COC(=O)[C@@]1(Cc2ccc(OC)cc2)[C@H]2c3cc(C(=O)N(C)C)n(Cc4ccc(OC)c(OC)c4)c3C[C@H]2CN1C(=O)c1ccccc1	0.391
CN1C(=O)C2C=CC(C(O)C=Cc3ccc([N+](=O)[O-])cc3)N(N3CCCCC3)C2C1=O (stereo not given)	1.03
C=CCOC(=O)[C@H]1[C@@H]2C(=O)O[C@@H](c3ccccc3)[C@@H](c3ccccc3)N2[C@@H](c2ccc(OCCOC(=O)[C@H]3C[C@H]4C(=O)N[C@@H](CCCC[N+](C)(C)C)C(=O)N4[C@H]3c3ccc(O)cc3)cc2)[C@]12C(=O)Nc1ccccc12	0.0306
[N-]=[N+]=Nc1ccccc1[C@@H]1OC(c2ccc(OCCCO)cc2)=N[C@]1(CCS(=O)(=O)c1ccccc1)C(=O)N1CCCCC1	0.144
